# Calls of active or inactive are those of the source. Rule for the calls: active = hit-call score of the fitted dose curve at least 0.9, where 1 is the maximum; inactive = score below 0.9.
# Biological target: Hypoxia-inducible factor 1-alpha (Homo sapiens) (UniProt Q16665)
# Experiment: ATG_HIF1a_CIS: Attagene CIS-FACTORIAL HepG2 Assay for human Hypoxia Inducible Factor 1 (HIF1A) (AID 2282951)
# Conditions: HepG2 Attagene cis-factorial HIF1a reporter transcription; actives raise or lower the signal
# Method in brief: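 RT-PCR/capillary electrophoresis fluorescence readout of reporter transcripts from endogenous-TF-driven cis elements in transfected HepG2 cells, 24 h exposure; activity fitted in both directions against DMSO controls.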
# Chain of Hypoxia-inducible factor 1-alpha (Homo sapiens) (Q16665 whole entry, looked up): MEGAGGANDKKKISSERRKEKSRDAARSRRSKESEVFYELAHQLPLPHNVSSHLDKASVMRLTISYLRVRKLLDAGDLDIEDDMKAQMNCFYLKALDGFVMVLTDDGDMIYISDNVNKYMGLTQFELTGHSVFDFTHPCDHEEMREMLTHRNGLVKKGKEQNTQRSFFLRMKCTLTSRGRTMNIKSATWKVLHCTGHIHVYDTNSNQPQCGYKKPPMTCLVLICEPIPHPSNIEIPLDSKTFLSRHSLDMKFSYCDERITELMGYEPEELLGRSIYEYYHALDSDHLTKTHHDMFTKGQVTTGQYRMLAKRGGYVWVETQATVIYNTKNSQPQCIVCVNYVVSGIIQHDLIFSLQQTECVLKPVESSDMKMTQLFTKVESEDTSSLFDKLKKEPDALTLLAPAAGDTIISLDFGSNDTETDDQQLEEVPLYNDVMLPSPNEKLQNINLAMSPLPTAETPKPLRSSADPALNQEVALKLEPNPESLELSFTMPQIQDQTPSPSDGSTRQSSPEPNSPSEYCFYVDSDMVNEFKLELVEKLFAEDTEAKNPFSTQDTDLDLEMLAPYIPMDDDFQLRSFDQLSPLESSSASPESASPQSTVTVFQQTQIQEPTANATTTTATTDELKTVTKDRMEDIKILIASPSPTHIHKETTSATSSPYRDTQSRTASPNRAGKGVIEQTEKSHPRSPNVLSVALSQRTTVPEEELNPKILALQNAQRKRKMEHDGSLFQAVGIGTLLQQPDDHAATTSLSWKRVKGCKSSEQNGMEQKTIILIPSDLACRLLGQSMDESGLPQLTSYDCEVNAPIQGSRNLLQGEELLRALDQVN
SMILES,outcome,AC50
CCC(C)(CCC(C)C)C(=O)O (configuration not stated),inactive,–
c1cc(N(CC2CO2)CC2CO2)ccc1Cc1ccc(N(CC2CO2)CC2CO2)cc1 (configuration not stated),–,6.64 µM (active)
CCCCCCOC(=O)CCCCCCCC(=O)OCCCCCC,inactive,–
NCc1ccccc1,inactive,–
O=[N+]([O-])c1ccc2nc[nH]c2c1,inactive,–
CCCCn1cc[n+](C)c1,inactive,–
C[Si](C)(C)O[Si](C)(C)O[Si](C)(C)C,inactive,–
Cc1cc(O)cc(C)c1Cl,–,48.4 µM (active)
CC(C)n1c(/C=C/[C@@H](O)C[C@@H](O)CC(=O)O)c(-c2ccc(F)cc2)c2ccccc21,inactive,–
CC1=C(CC=O)C(C)(C)CCC1,inactive,–
Cc1ccccc1S(N)(=O)=O,inactive,–
C=C(C)C(=O)OCC1CCCO1 (configuration not stated),inactive,–
OCCOCCOCCOCCOCCO,inactive,–
C1=CCC=C1,inactive,–
CC(C)CC(=O)CC(C)CC(C)C (configuration not stated),inactive,–
CCCOCCC,inactive,–
CC/C=C\CC1=C(C)CCC1=O,inactive,–
F[B-](F)(F)F,inactive,–
OCCN(CCO)c1cccc(Cl)c1,inactive,–
CC=CC(=O)O,–,56 µM (active)

# Biological target: Hepatocyte nuclear factor 6 (Homo sapiens) (UniProt Q9UBC0)
# Sequence (Q9UBC0 whole entry, looked up): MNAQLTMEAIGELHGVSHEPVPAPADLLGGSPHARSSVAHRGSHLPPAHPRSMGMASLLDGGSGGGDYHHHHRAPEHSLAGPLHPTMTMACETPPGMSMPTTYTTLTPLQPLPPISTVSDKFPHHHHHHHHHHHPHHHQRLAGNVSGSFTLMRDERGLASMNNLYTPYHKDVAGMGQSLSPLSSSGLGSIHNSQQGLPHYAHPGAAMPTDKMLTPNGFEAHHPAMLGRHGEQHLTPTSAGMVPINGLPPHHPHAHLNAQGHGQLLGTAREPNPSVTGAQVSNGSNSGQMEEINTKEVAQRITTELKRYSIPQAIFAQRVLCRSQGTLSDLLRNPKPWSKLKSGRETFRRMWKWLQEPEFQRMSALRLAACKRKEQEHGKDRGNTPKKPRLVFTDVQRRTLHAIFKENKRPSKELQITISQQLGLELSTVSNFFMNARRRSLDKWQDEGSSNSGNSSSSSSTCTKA
# Experiment: ATG_HNF6_CIS: Attagene CIS-FACTORIAL HepG2 Assay for human Hepatocyte Nuclear Factor 6 (HNF6) (AID 2282952)
# Conditions: HepG2 Attagene cis-factorial HNF6 reporter transcription; actives raise or lower the signal
# Method in brief: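 Endogenous transcription factor activity in human HepG2 liver cells was captured through cis-regulated reporter constructs. After 24 h treatment, reporter mRNA was measured by RT-PCR with capillary electrophoresis, and activity was fitted in both directions relative to DMSO.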
row,SMILES,outcome
1,CC1(C)S[C@@H]2[C@H](NC(=O)[C@H](N)c3ccccc3)C(=O)N2[C@H]1C(=O)O,inactive
2,CCC(C)(CCC(C)C)C(=O)O (configuration not stated),inactive
3,Cc1cc(C)c(S(=O)(=O)O)cc1N=Nc1cc(S(=O)(=O)O)c2ccccc2c1O,inactive
4,CCCc1c(OCCCCc2nn[nH]n2)ccc(C(C)=O)c1O,inactive
5,Clc1ccccn1,inactive
6,c1cc(N(CC2CO2)CC2CO2)ccc1Cc1ccc(N(CC2CO2)CC2CO2)cc1 (configuration not stated),inactive
7,CCCCCCOC(=O)CCCCCCCC(=O)OCCCCCC,inactive
8,CC1=NN(c2cc(Cl)c(S(=O)(=O)O)cc2Cl)C(=O)C1N=Nc1ccc(S(=O)(=O)O)cc1 (configuration not stated),inactive
9,O=C(O)Cc1c[nH]c2ccccc12,inactive
10,CCCCCCCCCCC1CO1 (configuration not stated),inactive
11,NCc1ccccc1,inactive
12,O=[N+]([O-])c1ccc2nc[nH]c2c1,inactive
13,CCCCn1cc[n+](C)c1,inactive
14,CC(C)CC(=O)O,inactive
15,C[Si](C)(C)O[Si](C)(C)O[Si](C)(C)C,inactive
16,Cc1cc(O)cc(C)c1Cl,inactive
17,CC1=C(CC=O)C(C)(C)CCC1,inactive
18,CC(O)(P(=O)(O)O)P(=O)(O)O,inactive
19,Cc1cccnc1,inactive

row,SMILES,outcome
1,Cc1ccccc1S(N)(=O)=O,inactive
2,C=C(C)C(=O)OCC1CCCO1 (configuration not stated),inactive
3,OCCOCCOCCOCCOCCO,inactive
4,C1=CCC=C1,inactive
5,CC(C)CC(=O)CC(C)CC(C)C (configuration not stated),inactive
6,CCCOCCC,inactive
7,CN(C)CCCN1c2ccccc2CCc2ccc(Cl)cc21,inactive
8,CC/C=C\CC1=C(C)CCC1=O,inactive
9,C[C@H]1C[C@H]2[C@@H]3CCC4=CC(=O)C=C[C@]4(C)[C@@]3(F)[C@@H](O)C[C@]2(C)[C@@]1(O)C(=O)CO,inactive
10,COC(OC)C(C)c1ccccc1 (configuration not stated),inactive
11,F[B-](F)(F)F,inactive
12,COCCCN,inactive
13,CC1=CCCC(C)(C)C12CCC(C)O2 (configuration not stated),inactive
14,CC(=O)c1nccs1,inactive
15,COc1ccccc1OCC(O)CO (configuration not stated),inactive
16,OCCN(CCO)c1cccc(Cl)c1,inactive
17,O=C(O)c1nc(Cl)c(Cl)c(Cl)c1Cl,inactive
18,CC=CC(=O)O,inactive

# Biological target: Heat shock factor protein 1 (Homo sapiens) (UniProt Q00613)
# Sequence (Q00613 whole entry, looked up): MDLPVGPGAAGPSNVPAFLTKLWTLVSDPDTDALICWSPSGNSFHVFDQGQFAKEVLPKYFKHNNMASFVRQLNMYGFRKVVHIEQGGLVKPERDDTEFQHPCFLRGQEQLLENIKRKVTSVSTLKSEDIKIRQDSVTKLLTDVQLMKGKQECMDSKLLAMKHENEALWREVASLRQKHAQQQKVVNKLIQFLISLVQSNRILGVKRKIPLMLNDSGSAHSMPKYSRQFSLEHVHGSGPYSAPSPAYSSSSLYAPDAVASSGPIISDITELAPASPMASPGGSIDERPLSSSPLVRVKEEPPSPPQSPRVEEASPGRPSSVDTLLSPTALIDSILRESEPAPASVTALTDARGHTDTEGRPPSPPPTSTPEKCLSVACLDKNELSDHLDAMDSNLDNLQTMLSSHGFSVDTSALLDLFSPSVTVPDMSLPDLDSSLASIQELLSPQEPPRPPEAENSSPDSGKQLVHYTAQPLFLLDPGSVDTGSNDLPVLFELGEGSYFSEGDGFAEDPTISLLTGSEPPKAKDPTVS
# Experiment: ATG_HSE_CIS: Attagene CIS-FACTORIAL HepG2 Assay for human Heat Shock Transcription Factor 1 (HSE) (AID 2282953)
# Conditions: HepG2 HSE cis-reporter, Attagene RNA transcription; actives raise or lower the signal
# Method in brief: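 HepG2, transient MRTU transfection, cis-promoter reporters (endogenous TF activity). 24 h compound. RNA → oligo(dT) RT → PCR → 6-FAM primer extension → HpaI cut → CE. Bidirectional fit vs DMSO.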
SMILES,outcome,AC50
CC1(C)S[C@@H]2[C@H](NC(=O)[C@H](N)c3ccccc3)C(=O)N2[C@H]1C(=O)O,inactive,–
Cc1cc(C)c(S(=O)(=O)O)cc1N=Nc1cc(S(=O)(=O)O)c2ccccc2c1O,inactive,–
CCCc1c(OCCCCc2nn[nH]n2)ccc(C(C)=O)c1O,inactive,–
Clc1ccccn1,inactive,–
c1cc(N(CC2CO2)CC2CO2)ccc1Cc1ccc(N(CC2CO2)CC2CO2)cc1 (configuration not stated),–,18.6 µM (active)
CCCCCCOC(=O)CCCCCCCC(=O)OCCCCCC,inactive,–
CC1=NN(c2cc(Cl)c(S(=O)(=O)O)cc2Cl)C(=O)C1N=Nc1ccc(S(=O)(=O)O)cc1 (configuration not stated),inactive,–
O=C(O)Cc1c[nH]c2ccccc12,inactive,–
CCCCCCCCCCC1CO1 (configuration not stated),inactive,–
NCc1ccccc1,inactive,–
O=[N+]([O-])c1ccc2nc[nH]c2c1,inactive,–
CC(C)CC(=O)O,inactive,–
C[Si](C)(C)O[Si](C)(C)O[Si](C)(C)C,inactive,–
Cc1cc(O)cc(C)c1Cl,inactive,–
CC(C)n1c(/C=C/[C@@H](O)C[C@@H](O)CC(=O)O)c(-c2ccc(F)cc2)c2ccccc21,inactive,–
CC1=C(CC=O)C(C)(C)CCC1,inactive,–
CC(O)(P(=O)(O)O)P(=O)(O)O,inactive,–
Cc1cccnc1,–,100 µM (active)

SMILES,outcome,AC50
Cc1ccccc1S(N)(=O)=O,inactive,–
C=C(C)C(=O)OCC1CCCO1 (configuration not stated),inactive,–
OCCOCCOCCOCCOCCO,inactive,–
CC(C)CC(=O)CC(C)CC(C)C (configuration not stated),inactive,–
CCCOCCC,inactive,–
CN(C)CCC(c1ccc(Cl)cc1)c1ccccn1 (configuration not stated),inactive,–
CN(C)CCCN1c2ccccc2CCc2ccc(Cl)cc21,inactive,–
CC/C=C\CC1=C(C)CCC1=O,inactive,–
C[C@H]1C[C@H]2[C@@H]3CCC4=CC(=O)C=C[C@]4(C)[C@@]3(F)[C@@H](O)C[C@]2(C)[C@@]1(O)C(=O)CO,inactive,–
COC(OC)C(C)c1ccccc1 (configuration not stated),inactive,–
F[B-](F)(F)F,inactive,–
COCCCN,inactive,–
CC1=CCCC(C)(C)C12CCC(C)O2 (configuration not stated),inactive,–
CC(=O)c1nccs1,inactive,–
OCCN(CCO)c1cccc(Cl)c1,inactive,–
O=C(O)c1nc(Cl)c(Cl)c(Cl)c1Cl,inactive,–
CC=CC(=O)O,inactive,–

# Reference: PubChem BioAssay (EPA / NIEHS)
